TcdB GH inh: blocks C. difficile toxin B glycohydrolase activity | P18177 | TcdB glycohydrolase enzymatic assay, plate reader | inhibition, % at 9.99 µM | actives 0.24% (n = 350,000); in the data active = inhibition above about 10%
Vc quorum ag: induces V. cholerae light production without autoinducers; V. cholerae BH1578 lux reporter, luminescence, 6 h; actives 0.16% (n = 350,000); AID 588436; activation, % at 18.7 µM; in the data active = activation mostly above about 9.7%, no sharp cut-off
FadD28 FP inh: M. tuberculosis FadD28 bisubstrate binding inhibition. FadD28 bisubstrate probe binding, fluorescence polarization. AID 588549. inhibition, % at 12.5 µM. actives 0.22% (n = 360,000); in the data active = inhibition above about 8.5%, passing the limit was not always enough
BioA inh: inhibitors of Mycobacterium tuberculosis BioA enzyme. actives 0.096% (n = 360,000). purified M. tuberculosis BioA enzyme, plate reader. inhibition, % at 9.99 µM; in the data active = inhibition above about 40%
Yp Topo-I inh: blocks Yersinia pestis topoisomerase I activity; Y. pestis Topo-I cleavage product accumulation, plate reader; activity, % at 10 µM; actives 0.064% (n = 360,000); AID 504884; in the data active = activity above about 50%, passing the limit was not always enough
Hits are given with their value. In the library only some 0.61% were active in any assay of this set; here they are far more common.

What do the screens show for `O=C(O)CCNc1ccc(NCCC(=O)O)c2c1C(=O)c1ccccc1C2=O`?
TcdB GH inh: inactive; Vc quorum ag: inactive; FadD28 FP inh: 10; Yp Topo-I inh: inactive

What do the screens show for `C[C@H]1ON(c2ccccc2)[C@@H](c2ccccc2)[C@@H]1C(=O)N1C(=O)OC[C@@H]1c1ccccc1`?
TcdB GH inh: inactive; BioA inh: inactive

Results for CN1C=CC(=CC=C2C=CC(=O)C=C2)C=C1 ?
TcdB GH inh: 27; Vc quorum ag: inactive; FadD28 FP inh: inactive; BioA inh: inactive; Yp Topo-I inh: inactive

What do the screens show for `C[C@@H]1CN([C@H](C)CO)C(=O)Cc2cc(N(C)C)ccc2O[C@H]1CN(C)Cc1ccncc1`?
TcdB GH inh: inactive; BioA inh: inactive

How did O=C(c1ccccc1)c1coc2ccc(O)c(Cl)c12 do in these assays?
TcdB GH inh: 12; Vc quorum ag: inactive; FadD28 FP inh: inactive; BioA inh: inactive; Yp Topo-I inh: inactive

What do the screens show for `NC(=O)c1ccc2c(=O)c(O)c(-c3cc(Cl)c(N)c(Cl)c3)[nH]c2c1`?
TcdB GH inh: 13; Vc quorum ag: inactive; FadD28 FP inh: inactive; BioA inh: inactive; Yp Topo-I inh: inactive

How did COc1cccc(NC(=O)Nc2ccc(C(C)(C)C)cc2)c1 do in these assays?
TcdB GH inh: inactive; Vc quorum ag: inactive; FadD28 FP inh: 19; Yp Topo-I inh: inactive

How did COCC(=O)Nc1ccc2c(c1)[C@@H]1C[C@@H](CC(=O)NCc3ccccn3)O[C@@H](CO)[C@@H]1O2 do in these assays?
TcdB GH inh: inactive; BioA inh: inactive

What do the screens show for `CCCn1nnnc1NCc1c(Cl)cccc1Cl`?
TcdB GH inh: inactive; Vc quorum ag: inactive; FadD28 FP inh: inactive; Yp Topo-I inh: inactive

Results for Cc1cn([C@H]2C[C@H](N=[N+]=[N-])[C@@H](CO)O2)c(=O)[nH]c1=O ?
TcdB GH inh: inactive; Vc quorum ag: 35; FadD28 FP inh: inactive; BioA inh: inactive; Yp Topo-I inh: inactive

How did C[C@H]1CCCCO[C@@H](CN(C)C(=O)C2CCCCC2)[C@@H](C)CN([C@@H](C)CO)C(=O)c2cc(NC(=O)CCC(F)(F)F)ccc2O1 do in these assays?
TcdB GH inh: inactive; BioA inh: inactive

What do the screens show for `Cc1ccc(-n2nnnc2SC(C)C(N)=O)c(C)c1` (stereo not given)?
Vc quorum ag: 17; FadD28 FP inh: inactive; BioA inh: inactive; Yp Topo-I inh: inactive

Results for CNC[C@@H]1Oc2ccc(NC(=O)NC(C)C)cc2C(=O)N([C@@H](C)CO)C[C@H]1C ?
TcdB GH inh: inactive; BioA inh: inactive

Results for CC(C)CN(C[C@@H]1[C@@H](c2ccccc2)[C@H](CO)N1C(=O)C1CCC1)C(=O)C1CC1 ?
TcdB GH inh: inactive; BioA inh: inactive

What do the screens show for `C[C@@H]1CN([C@@H](C)CO)C(=O)Cc2cc(NS(=O)(=O)c3cn(C)cn3)ccc2O[C@H]1CN(C)CC1CCCCC1`?
TcdB GH inh: inactive; BioA inh: inactive

Results for O=C(O)CCCN1C(=O)/C(=C/c2ccc(-c3nc4ccccc4s3)o2)SC1=S ?
Vc quorum ag: inactive; FadD28 FP inh: 8.6; BioA inh: inactive; Yp Topo-I inh: inactive

How did O=C1N/C(=N\S(=O)(=O)c2ccccc2)S/C1=C\c1cc([N+](=O)[O-])ccc1O do in these assays?
TcdB GH inh: inactive; Vc quorum ag: inactive; FadD28 FP inh: 19; BioA inh: inactive; Yp Topo-I inh: inactive

Results for CCCS(=O)(=O)NC(=O)C1(C)CCN(C(=O)c2ccco2)C1 (stereo not given) ?
TcdB GH inh: 11; Vc quorum ag: inactive; FadD28 FP inh: inactive; BioA inh: inactive; Yp Topo-I inh: inactive

How did CC(C)NC(=O)Nc1ccc2c(c1)C(=O)N([C@H](C)CO)C[C@H](C)[C@@H](CN(C)Cc1ccc(Cl)c(Cl)c1)O2 do in these assays?
TcdB GH inh: inactive; BioA inh: inactive

What do the screens show for `C[C@@H]1CN([C@H](C)CO)C(=O)c2cc(-c3ccccc3)cnc2O[C@@H]1CN(C)C(=O)c1cccnc1`?
TcdB GH inh: inactive

How did CCOC(=O)c1sc(N)c(C(N)=O)c1C do in these assays?
TcdB GH inh: inactive; Vc quorum ag: inactive; FadD28 FP inh: inactive; BioA inh: inactive; Yp Topo-I inh: inactive

How did COc1cccc(NS(=O)(=O)c2ccc3c(c2)C2C=CCC2C(c2ccc(C(=O)O)cc2)N3)c1 (stereo not given) do in these assays?
Vc quorum ag: inactive; FadD28 FP inh: 22; Yp Topo-I inh: inactive

Results for CSC1=NSC2=NC(=O)/C(=C/c3coc4ccccc4c3=O)C(=N)N12 ?
TcdB GH inh: inactive; Vc quorum ag: inactive; FadD28 FP inh: inactive; Yp Topo-I inh: inactive

How did Cc1cccc(OCC(=O)Nc2cc(NC(=O)COc3cccc(C)c3)cc(C(=O)O)c2)c1 do in these assays?
TcdB GH inh: inactive; Vc quorum ag: inactive; FadD28 FP inh: inactive; BioA inh: inactive; Yp Topo-I inh: inactive

How did O=S(=O)(O)c1cc(O)c2cc(Nc3ccccc3)ccc2c1 do in these assays?
TcdB GH inh: inactive; Vc quorum ag: inactive; FadD28 FP inh: 28; BioA inh: inactive; Yp Topo-I inh: inactive

What do the screens show for `CN(C)c1ccc(/C=C2\C(=O)NC(=O)N(CCc3ccc(F)cc3)C2=O)cc1`?
TcdB GH inh: inactive; Vc quorum ag: inactive; FadD28 FP inh: 25; BioA inh: inactive; Yp Topo-I inh: inactive

What do the screens show for `O=S(=O)(O)c1ccc(O)c2cc(Nc3ccccc3)ccc12`?
TcdB GH inh: inactive; Vc quorum ag: inactive; FadD28 FP inh: 59; BioA inh: inactive; Yp Topo-I inh: inactive

What do the screens show for `C[C@H](CO)N1C[C@H](C)[C@H](CN(C)C(=O)Nc2cccc3ccccc23)Oc2ncc(-c3cccc(C(F)(F)F)c3)cc2C1=O`?
TcdB GH inh: inactive; BioA inh: inactive

What do the screens show for `O=C(N/N=C/c1c[nH]c2ccccc12)c1cc(Cl)ccc1O`?
TcdB GH inh: inactive; Vc quorum ag: inactive; FadD28 FP inh: 16; BioA inh: inactive; Yp Topo-I inh: inactive

What do the screens show for `Cc1occc1C(=O)N1CCN(c2ccc(Cl)cc2)CC1`?
TcdB GH inh: inactive; Vc quorum ag: inactive; FadD28 FP inh: inactive; BioA inh: inactive; Yp Topo-I inh: inactive

What do the screens show for `COc1cccc(OCC(=O)Nc2cc(NC(=O)COc3cccc(OC)c3)cc(C(=O)O)c2)c1`?
TcdB GH inh: inactive; Vc quorum ag: 42; FadD28 FP inh: inactive; BioA inh: inactive; Yp Topo-I inh: inactive

Results for Cc1ccc(/C=C/C(=O)N2CCC(Cc3ccccc3)CC2)cc1 ?
Vc quorum ag: inactive; FadD28 FP inh: inactive; Yp Topo-I inh: 51

How did O=C(O)C1CCC(CN(Cc2cccc(Br)c2)C(=S)Nc2ccccc2F)CC1 (stereo not given) do in these assays?
TcdB GH inh: 12; Vc quorum ag: inactive; FadD28 FP inh: inactive; BioA inh: inactive; Yp Topo-I inh: inactive

How did COc1cccc(C(=O)NCCS(=O)(=O)N(C)C2CCCCC2)c1 do in these assays?
TcdB GH inh: inactive; Vc quorum ag: inactive; FadD28 FP inh: inactive; BioA inh: inactive; Yp Topo-I inh: inactive

Results for CO[C@@H]1CN(C)C(=O)c2ccc(NC(=O)C3CC3)cc2OC[C@@H](C)N(Cc2ccccc2)C[C@@H]1C ?
TcdB GH inh: inactive; BioA inh: inactive

Results for CCCNC(=O)N(C)C[C@H]1Oc2ncc(C#CC3CC3)cc2C(=O)N([C@H](C)CO)C[C@@H]1C ?
TcdB GH inh: inactive; BioA inh: inactive

What do the screens show for `CC(C)(C)N1[C@@H](CC(=O)O)c2cc(C(F)(F)F)ccc2S1(=O)=O`?
TcdB GH inh: 12; Vc quorum ag: inactive; FadD28 FP inh: inactive; BioA inh: inactive; Yp Topo-I inh: inactive
